Screens deposited in PubChem BioAssay by National Center for Advancing Translational Sciences (NCATS).
AMA1-RON2 inh = inhibitors of Plasmodium falciparum AMA1-RON2 interaction; Potency, µM (top dose mostly 58.2 µM), inactives show at the top dose activity change, negative = inhibition, most hits filed as inhibitors; hit rate 0.2% among 360,000; AlphaScreen AMA1-biotinylated RON2 peptide binding;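 note: potency is the fitted concentration of half-maximal effect; 0% = vehicle wells and -100% = peptide control; nearly all actives have a fitted effect of over 45% in size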
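AMA1 (3D7) with his tag at 25 nM final met compounds first, then biotinylated RON2 peptide at 25 nM; detection used donor plus acceptor beads, 10 µg/mL apiece, read by AlphaScreen after 30 min at room temperature.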
Pf growth 96h = inhibits malaria parasite growth, 96 h. P. falciparum luciferase reporter growth, 96 h. Potency, µM (top dose mostly 28.7 µM), for the others: at the highest dose activity change, negative = inhibition, hits mostly inhibitors. hit rate 6.9% among 320,000; note: potency is the fitted concentration of half-maximal effect; % is set by controls: 0 for no effect and ±100 for the full control effect
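Delayed-death screen, second-generation endpoint: infected erythrocytes, 2% hematocrit, 0.05% parasitemia final; 96 hours at 37 C, 5% CO2; luciferase detection reagent; luminescence decrease equals reduced growth.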
Pf growth 48h = inhibits P. falciparum growth in the first generation, 48 h. P. falciparum luciferase growth in erythrocytes, 48 h. Potency, µM (highest dose often 28.7 µM), for the others: at the top dose activity change, negative = inhibition, most hits filed as inhibitors. hit rate 5.9% among 310,000. AID 504832; note: potency is the fitted concentration of half-maximal effect; % is set by controls: 0 for no effect and ±100 for the full control effect
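Compounds are pin-transferred into medium, infected erythrocytes (2% hematocrit, 0.1% parasitemia final) are added, and plates sit one parasite generation at 37 C in 5% CO2. Detection reagent is then added and luminescence measured.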
SARS PLP yeast = inhibitors of SARS-CoV papain-like protease in yeast | AID 485353 | Potency, µM (series often up to 32.9 µM), inactives show top-dose activity, positive = growth rescue, most hits filed as activators | S. cerevisiae expressing SARS-CoV PLpro, growth rescue | hit rate 0.19% among 330,000; calls by dose curve; note: potency is the fitted concentration of half-maximal effect; 0% is about no effect; nearly all actives have a fitted effect of over 55% in size
Shiga inhibitor = Shiga toxin inhibition; Vero cells, Shiga toxin protein synthesis inhibition reporter; hit rate 9.2% among 290,000; inhibition, % at 38.7 µM; in the data active = inhibition mostly above about 28%, no sharp cut-off; inactive = mostly below about 43%; note: 0% is about no effect
CHX counter = counter-screen hit for Shiga toxin inhibitors, cycloheximide; cell reporter, cycloheximide protein synthesis inhibition counterscreen; max response, %; hit rate 12% among 300,000; AID 2314; in the data active = max response mostly above about 13%, no sharp cut-off; inactive = mostly below about 14%; note: read at 38.3 µM for the half of the compounds with a filed dose; 0% is about no effect
Numbers without * were called inactive; i = inactive; ? = inconclusive; nt = not tested or not shown; [ ] = another dose, or the depositor's remark. An excerpt weighted towards active compounds, which were near 19% of everything screened. Unless noted, calls come from the whole dose curve; as a rule, active = well fitted curve in the direction sought with a large enough effect; inconclusive = small, poorly fitted or top-dose-only effect, or another doubt; inactive = no such curve, though single readings can be large; an effect the other way counts as inactive or inconclusive.

SMILES	AMA1-RON2 inh	Pf growth 96h	Pf growth 48h	SARS PLP yeast	Shiga inhibitor	CHX counter
N#CCCCn1c(=O)oc2ccccc21	26.3%	-12.0%	6.4%	1.2%	-2.3	-1.8
CCCCOC(=O)c1ccc(NC(=O)c2ocnc2C)cc1	-8.0%	73.6%	32.4%	-4.5%	11.4	1.4
CC[N+](C)(C)CC/C=C1/c2ccccc2Sc2ccc(Cl)cc21	4.0%	1.65µM*	3.7µM*	-0.2%	-4.1	-0.7
O=c1c(Cc2c(F)cccc2Cl)c(O)ccn1CCc1ccccn1	19.9%	0.1%	-5.0%	4.9%	2.2	-1.5
O=C1C(c2ccccc2)c2ccccc2N1Cc1ccccc1 (stereo not drawn)	-7.3%	nt	nt	nt	nt	nt
CC(C)(C)NCC(O)c1cc(O)cc(O)c1 (stereo not drawn)	10.3%	-0.6%	-5.4%	0.2%	0.6	0.4
O=C(N/C(=C\c1cccc([N+](=O)[O-])c1)C(=O)N1CCOCC1)c1cccc(Br)c1	-4.5%	?	?	-0.7%	-5.3	7.3
C/C(=N\NC(=O)c1ccccc1)c1c(O)n(C2CCCCC2)c(=O)[nH]c1=O	83.9%	-8.5%	14.1%	-3.5%	66.9*	40.8*
Cn1nc(-c2ccccc2)c(C#N)c1Sc1cccc(Cl)c1	28.7%	10.4µM*	?	-3.7%	-8.4	10.0
c1ccc(C[C@H]2CN=C(Nc3ccccc3)N2CCC2CCCC2)cc1	4.1%	?	?	0.0%	nt	nt
Cc1nc2cc(C(F)(F)F)ccc2n1C1CCN(Cc2nnnn2Cc2cccs2)CC1	7.9%	-89.0%	9.28µM*	1.0%	22.6	-3.4
O=C(COc1ccc(Cl)cc1Cl)OCC(=O)c1ccc[nH]1	4.4%	16.4%	-5.6%	1.4%	nt	nt
CC(=O)O[C@H]1C(=O)[C@]2(C)[C@H]([C@H](OC(=O)c3ccccc3)[C@]3(O)C[C@H](OC(=O)[C@H](O)[C@@H](NC(=O)c4ccccc4)c4ccccc4)C(C)=C1C3(C)C)[C@]1(OC(C)=O)CO[C@@H]1C[C@@H]2O	-6.0%	nt	nt	nt	nt	nt
OC(CNCCc1ccc(C(F)(F)F)cc1)COC(c1ccccc1)c1ccccc1 (stereo not drawn)	-12.3%	3.7µM*	nt	-3.5%	-23.3	-11.2
Cc1cc(NC(=O)CCCN2C(=O)c3cccc4cccc(c34)C2=O)no1	-18.2%	?	2.9%	0.2%	-25.0	-1.6
O=C(Nc1ccccc1C(F)(F)F)c1cc2ncc(CCCl)cn2n1	29.3%	?	?	3.7%	76.7*	23.2*
CCOC(=O)Nc1cc(C(=O)OC)cc(C(=O)OC)c1	0.0%	?	-2.6%	-23.2%	-6.4	-4.1
Cc1nc2c(C(=O)Nc3ccc(N4CCCC(O)C4)cc3)snc2c(=O)[nH]1 (stereo not drawn)	-7.2%	?	1.65µM*	-7.2%	1.0	1.7
CCc1ccc(Oc2cc(Cl)nc(N)n2)cc1	2.6%	4.5%	42.8%	3.4%	65.3*	49.9*
CC(=NCc1ccco1)c1c(O)n(C2CCCCC2)c(=O)[nH]c1=O	-6.9%	-13.6%	?	-6.9%	-3.2	4.0
CCOC(=O)c1cc2sc(C)cc2n1CC(=O)Nc1cccc(C)c1C	-1.2%	10.5%	?	18.8%	0.3	-1.3
O=Cc1ccc(N2CCCC2)o1	5.5%	17.1%	15.4%	1.3%	8.5	-1.6
O=C(Cc1ccccc1)Nc1ccccc1C(=O)NCC1CCCO1 (stereo not drawn)	-6.9%	13.1µM*	-7.8%	2.7%	3.6	9.7
Cc1nc2ccccc2c(N)c1C(=O)/C=C/c1ccccc1	-10.3%	?	5.86µM*	1.6%	-10.0	-2.9
CCCCOC(=O)c1ccc(NC(=O)c2ccoc2C)cc1	-12.1%	-2.9%	-50.7%	-2.4%	69.8*	28.8*
SMILES	AMA1-RON2 inh	Pf growth 96h	Pf growth 48h	SARS PLP yeast	Shiga inhibitor	CHX counter
CCc1ccccc1NC(=O)CCc1c(C)nn(-c2ccc(N3CCOCC3)nn2)c1C	6.2%	58.7%	-9.6%	15.3%	7.3	4.9
O=C(Cc1ccc(Cl)cc1Cl)OCC(=O)c1ccc[nH]1	-9.6%	30.5%	nt	-9.1%	58.9	13.2
COc1ccc(C(OCC(O)CNCCc2ccc(S(N)(=O)=O)cc2)c2ccc(OC)cc2)cc1 (stereo not drawn)	1.3%	11.7µM*	nt	-0.4%	-2.1	-1.9
CN(CC(=O)Nc1ccc(F)c(F)c1F)C(=O)CCCSc1nc2ccccc2[nH]1	21.0%	?	?	-3.8%	nt	nt
CCOc1ccc2c(c1)C(C)=CC(C)(C)N2S(=O)(=O)c1ccc(NC(C)=O)cc1	-2.0%	45.5%	6.57µM*	4.6%	-24.2	-3.9
Cc1ccc(C(=O)Nc2ccc(C(=O)NCC3CCCO3)cc2)cc1 (stereo not drawn)	-0.3%	?	-6.6%	0.2%	-2.7	0.9
CC(=O)O[C@H]1C(=O)[C@@]2(C)C([C@H](OC(=O)c3ccccc3)[C@]3(O)C[C@H](OC(=O)[C@H](O)[C@@H](NC(=O)Cc4ccccc4)c4ccccc4)C(C)=C1C3(C)C)[C@]1(OC(C)=O)CO[C@@H]1C[C@@H]2O (stereo partly drawn)	-3.5%	0.738µM*	3.7µM*	6.7%	14.3	-1.4
C[C@]12C=CC(=O)N[C@@H]1CC[C@@H]1C2CC[C@]2(C)C(C(=O)Nc3cc(C(F)(F)F)ccc3C(F)(F)F)CC[C@@H]12 (stereo partly drawn)	nt	3.38µM*	4.78µM*	nt	nt	nt
NC1=NC[C@H](Cc2ccccc2)N1CCc1cccc(F)c1	5.0%	3.7µM*	5.86µM*	8.4%	1.0	-3.8
CCCCCCCCCCC[N+](C)(C)CC/C=C1/c2ccccc2Sc2ccc(Cl)cc21	-8.4%	?	nt	-3.1%	-2.9	1.9
COc1ccc(-c2ccc(CCC(=O)O)n2C(C)C)cc1	-7.4%	nt	?	-4.1%	-14.5	-1.5
Cc1ccc(S(=O)(=O)N(C)C[C@H]2OCc3cnnn3CCCC(=O)N([C@H](C)CO)C[C@H]2C)cc1	15.3%	nt	nt	nt	nt	nt
COc1ccc2c(c1)C(C)=CC(C)(C)N2S(=O)(=O)c1ccc(NC(C)=O)cc1	3.3%	-3.8%	?	-0.6%	-7.9	-3.7
OCCN1CCN(CC/C=C2/c3ccccc3Sc3ccc(Cl)cc32)CC1	?	9.28µM*	10.4µM*	nt	nt	nt
C=CCN(CC(O)c1cccc([N+](=O)[O-])c1)C(C)CCc1ccccc1 (stereo not drawn)	-27.9%	?	1.47µM*	0.2%	11.8	8.6
Cc1[nH]c2ccccc2c1C(=O)/C=C/c1ccccc1	-7.1%	?	33.4%	-23.8%	56.5*	37.1*
CN(C)CC/C=C1\c2ccccc2Sc2ccc(Cl)cc21	-25.7%	13.5µM*	15.1µM*	2.6%	-9.2	-2.8
OCCNc1nc(Nc2ccc(O)cc2)nc2ccccc12	-11.1%	5.22µM*	1.65µM*	0.8%	-4.8	-3.5
O=C(NCC1CCCO1)C(=O)N/N=C/c1ccc(O)c(Cl)c1 (stereo not drawn)	8.7%	4.15µM*	-2.1%	-0.8%	11.5	0.5
O=C(NCC1CCCO1)c1cc(Br)c(Br)s1 (stereo not drawn)	0.0%	7.0%	-1.7%	1.4%	21.6	7.8
COC(=O)c1ccc2cc(OC)cc([N+](=O)[O-])c2n1	-7.3%	nt	nt	nt	nt	nt
N#C/C(=C\c1ccc(N2CCCCC2)o1)C(=O)Nc1cccc(Br)c1	-15.0%	107.5%	122.2%	-15.8%	105.7*	58.2*
CC1=CC(C)(C)N(S(=O)(=O)c2ccc(F)cc2)c2ccc(C)cc21	0.6%	14.7µM*	nt	0.4%[6.58 µM]	-5.3	-1.8
CC1Sc2ccc(C(=O)Nc3ncccc3O)cc2NC1=O (stereo not drawn)	33.2%	144.8%	147.0%	0.3%	nt	nt
